In the library only some 6.3% were active in any assay of this set; here they are far more common.
PMK inhibit: blocks S. pneumoniae phosphomevalonate kinase. purified PMK, PK/LDH-coupled NADH absorbance 340 nm. inhibition, % at 10 µM. 0.49% of 65,000 active;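 active means top-ranked compounds by inhibition in the single 10 µM screen, taking a fixed number of the strongest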
MK inhibit: inhibitors of Streptococcus pneumoniae mevalonate kinase. purified MK, PK/LDH-coupled NADH absorbance 340 nm. inhibition, % at 10 µM. 0.48% of 65,000 active;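 active means ranked among the strongest by inhibition in the single 10 µM screen, a fixed top-ranked set picked for dose follow-up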
Spn DPM-DC inh: blocks S. pneumoniae diphosphomevalonate decarboxylase; purified DPM-DC, PK/LDH coupled NADH fluorescence; calls only at 10 µM; 0.49% of 65,000 active;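 active means the 320 compounds with the highest percent inhibition in the single-dose primary screen, excluding strongly autofluorescent ones, cut at about 32% in these data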;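 further: kinetic rate of NADH fluorescence loss reporting ADP formed by the decarboxylase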
NADH enzymes: inhibition of NAD/NADH coupling enzymes, library profiling | coupled PK/LDH NADH assays, four targets | 0.02% of 65,000 active | IC50, µM (doses to about 10 µM);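 active means single-dose screening hits from any of four coupled enzyme assays that gave an IC50 when retested across doses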;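 further: the DPM-DC format reads NADH fluorescence rather than 340 nm absorbance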
Abs 340nm: compounds absorbing at 340 nm. fold change at 10 µM. compound absorbance at 340 nm, fold over control. 65,000 tested, under 10 active;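 active means at 10 µM dose, initial 340 nm absorbance at least 2 fold that of control wells; inactive means change under 2 fold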;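 further: initial absorbance extrapolated from kinetic A340 decline of NADH oxidation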
Autofluor 339: intrinsic fluorescence of library compounds, ex339/em460 – biochemical, MLSMR library, data from DPM-DC assay, artefact control, profiling panel. 5.5% of 65,000 active. fluorescence fold increase at 10 µM. AID 709. compound autofluorescence, ex339/em460 nm, NADH buffer; hits give high values; 1 = no-compound wells, NADH background;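 active means at 10 µM, mean starting fluorescence two-fold or more over control wells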;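 further: signal is the first read of a kinetic run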
Large screens that a line does not name were inactive.

COCCCn1c(C2CCCCC2)nc2oc3cc(OC)ccc3c(=O)c2c1=O	none
Cc1cc(OCC(=O)N(C)C)c2c(-c3ccccc3)cc(=O)oc2c1	none
CN(C)Cc1cc(CCNC(=O)c2ccc(Cl)cc2)ccc1O	none
CN1CCN(Cc2c(O)c(Cl)cc3c(-c4ccccc4)cc(=O)oc23)CC1	none
O=C(Nc1ccc(Nc2ccccc2)cc1)c1ccco1	none
COc1cc(-c2nnc(-c3ccco3)o2)ccc1OCc1ccccc1	Autofluor 339 3.6 (not shown: Spn DPM-DC inh)
COc1nc(-c2ccccc2)ccc1-c1noc(-c2cccs2)n1	Autofluor 339 2.2
Cc1nnc(SCCn2c(N3CCN(c4ccccc4)CC3)nc3c2c(=O)n(C)c(=O)n3C)s1	none
CN(C)c1ccc(C2C3C(=O)NC(=O)C3ON2c2ccc(Cl)cc2)cc1 (stereo not given)	none
C=CCOC(=O)C1CC=CCC1C(=O)Oc1ccc(F)cc1F (stereo not given)	none
CC(=O)Nc1c(OC(C)=O)ccc2c(C)cc(=O)oc12	Autofluor 339 5.1 (not shown: Spn DPM-DC inh)
O=C(NC1CC1)c1cc2c(s1)-c1ccccc1OC2	Autofluor 339 2.14 (not shown: Spn DPM-DC inh)
CC(O)C(=O)NCCOCCOCCNC(=O)C(C)O (stereo not given)	none
Cc1ccn2cc(-c3ccc(S(=O)(=O)N4CCOCC4)cc3)nc2c1	Autofluor 339 2.2 (not shown: Spn DPM-DC inh)
O=C1NC2NC(=O)N(C(Cc3ccccc3)C(=O)O)C2N1 (stereo not given)	none
CC(C)OC(=O)c1c2nc3ccccc3nc2n2c1[nH]c(=O)c1ccccc12	Autofluor 339 2.3 (not shown: Spn DPM-DC inh)
COc1nc(-c2ccccc2)ccc1-c1noc(-c2ccco2)n1	none
CCc1cc2c(=O)c(-c3nc4ccccc4n3C)c(C(C)C)oc2c(CN2CCN(C)CC2)c1O	Autofluor 339 2.2 (not shown: Spn DPM-DC inh)
COc1cccc(CSc2nc3sc(C)c(C)c3c(=O)n2Cc2ccco2)c1	none
COc1ccc(NC(=O)NCCCN2CCCC2=O)cc1	none
O=c1oc2ccccc2cc1-c1nc2ccccc2o1	Autofluor 339 2.1 (not shown: Spn DPM-DC inh)
O=c1c(-c2ccc(F)cc2)coc2cc(O)ccc12	Autofluor 339 2.2 (not shown: Spn DPM-DC inh)
CCOC(=O)C1=C(C)NC2=C(C(=O)CCC2)C1c1cccnc1 (stereo not given)	Autofluor 339 2.08 (not shown: Spn DPM-DC inh)
N#Cc1nc(-c2ccco2)oc1NCCc1ccccc1	Autofluor 339 2.1
CC(=O)N(Cc1cccnc1)Cc1cc2ccccc2[nH]c1=O	none
COc1ccccc1OCCn1c(C(C)O)nc2ccccc21 (stereo not given)	none
CC(=O)Nc1nc2n(n1)C(c1ccc(F)cc1)C=C(c1ccccc1)N2 (stereo not given)	Autofluor 339 3.4 (not shown: Spn DPM-DC inh)
Cc1c(C)c2cc(Cl)c(O)c(CN3CCCCC3)c2oc1=O	Autofluor 339 2.5 (not shown: Spn DPM-DC inh)
CCc1cc2c(=O)c(-c3nc4ccccc4n3C)c(C)oc2c(CN2CCN(CCO)CC2)c1O	Autofluor 339 2.2 (not shown: Spn DPM-DC inh)
COc1ccc2[nH]c3c(NCCN(C(C)C)C(C)C)ncnc3c2c1	Autofluor 339 3.73 (not shown: Spn DPM-DC inh)
CN(C(=O)CSc1nc(N)nn1-c1ccccc1)c1ccccc1	none
COC(=O)c1ccc(C(=O)OC)c(NS(C)(=O)=O)c1	none
CCOC(=O)C(Cc1ccccc1)C(=O)Nc1nccs1 (stereo not given)	Spn DPM-DC inh active
O=C(NCc1ccco1)c1cc(-c2ccccc2)c(N2CCOCC2)s1	none
CCc1ccc(S(=O)(=O)NCc2cn3ccsc3n2)s1	Spn DPM-DC inh active
CCOC(=O)C1CCCn2c1nc1sc3c(c1c2=O)CCCC3 (stereo not given)	none
CC(=O)Nc1ccc2oc(-c3ccccc3Br)nc2c1	Autofluor 339 2.2
CC(C)c1nc(=S)n(-c2ccccc2)[nH]1	MK inhibit 44
COc1ccc(S(=O)(=O)N(CC(=O)NCc2ccco2)C2CCCCC2)cc1OC	none

Bioassay records deposited in PubChem by SRMLSC.
